Values joined by “and” are separate entries in the source; they are usually repeats but may differ in a detail not shown here. Equal entries are not always repeated. Results filed as inconclusive are left out. Where a call stands in place of a potency, no number is given. A structure can be active in one record and inactive in another. Active and inactive are the calls of the source. The call rests on the fitted dose curve; in most records, active means well fitted curve in the direction sought with a large enough effect; inconclusive means small, poorly fitted or top-dose-only effect, or another doubt; inactive means no such curve, though single readings can be large; an effect the other way counts as inactive or inconclusive.
Assay: P-glycoprotein substrates identified in KB-8-5-11 adenocarcinoma cell line, qHTS therapeutic library screen (AID 1346987); further: nearly all actives have a fitted effect of over 65% in size
Conditions: KB-8-5-11 (P-gp overexpressing) viability, CellTiter-Glo, 72 h; series mostly up to 44.5 µM
How it was run: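 Compounds are pinned in dose-response onto KB-8-5-11 cells (500 cells/well, colchicine-free medium) and left 72 h at 37 degree C. CellTiter-Glo luminescence then yields AC50 values.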
In the case of `OC[C@H]1O[C@@H](OCCc2ccc(O)cc2)[C@H](O)[C@@H](O)[C@H]1O`, the Potency was “inactive”. In the case of `Cc1ccc2c(c1)c1c(n2CCc2ccc(C)nc2)CCN(C)C1`, the Potency was “inactive”. With `CCN(CCO)CCCOc1ccc2c(Nc3cc(CC(=O)Nc4cccc(F)c4)[nH]n3)ncnc2c1` the Potency was “inactive”. In the case of `CN1CCN(c2cccc(Nc3nc4c(-c5ccc(S(C)(=O)=O)cc5)cccn4n3)c2)CC1`, the Potency was “inactive and 20.6 µM (active)”. With `CN(C)CCOc1ccc(-c2nc(-c3ccc4c(c3)CCC4=NO)c(-c3ccncc3)[nH]2)cc1` the Potency was “inactive”. In the case of `N#Cc1c(N(CC(=O)O)CC(=O)O)sc(C(=O)O)c1CC(=O)O`, the Potency was “inactive”. For `CSc1cccc(Nc2ncc3cc(-c4c(Cl)cccc4Cl)c(=O)n(C)c3n2)c1`, the Potency was “inactive and 1.3 µM (active)”. With `NS(=O)(=O)c1ccc(Nc2nc(OCC3CCCCC3)c3[nH]cnc3n2)cc1` the Potency was “inactive”. In the case of `O=C1C(CCC(O)c2ccc(F)cc2)C(c2ccc(O)cc2)N1c1ccc(F)cc1` (stereo unspecified), the Potency was “inactive”. With `Oc1ccc(C=Cc2cc(O)cc(O)c2)cc1` the Potency was “inactive”. In the case of `CN1[C@H]2CC[C@H]1CC(OC(=O)c1c[nH]c3ccccc13)C2` (stereo partly specified), the Potency was “inactive”. With `COc1ccc(CCC(=O)Nc2nc3ccc(Cl)cc3s2)cc1OC` the Potency was “inactive”. In the case of `OC[C@H]1O[C@@H](Oc2ccc(O)cc2)[C@H](O)[C@@H](O)[C@H]1O`, the Potency was “inactive”. With `FC(F)(F)c1ccc(C=Cc2nc(COc3ccc(CCCCn4ccnn4)cc3)co2)cc1` the Potency was “inactive”. For `CCNC(=O)CCCC=CC[C@@H]1[C@H](C=CC(O)CCc2ccccc2)[C@@H](O)C[C@@H]1O` (stereo partly specified), the Potency was “inactive”. With `N#Cc1ccc(Oc2ccc3c(c2)COB3O)cc1` the Potency was “inactive”. For `CC(C)N(CCCNC(=O)Nc1ccc(C(C)(C)C)cc1)C[C@H]1O[C@@H](n2cc(Br)c3c(N)ncnc32)[C@H](O)[C@H]1O`, the Potency was “inactive”. For `CC[C@H](C=C[C@@H](C)[C@H]1CC[C@H]2[C@@H]3CC=C4C[C@@H](O)CC[C@]4(C)[C@@H]3CC[C@]12C)C(C)C`, the Potency was “inactive”. In the case of `CCNC(=O)c1noc(-c2cc(C(C)C)c(O)cc2O)c1-c1ccc(CN2CCOCC2)cc1`, the Potency was 73.1 nM (active). In the case of `CCC(=O)N1CCN(c2ccc(-n3c(=O)ccc4cnc5ccc(-c6cnc7ccccc7c6)cc5c43)cc2C(F)(F)F)CC1`, the Potency was 41.8 nM (active) and 133 nM (active). With `NC(=O)c1ncn([C@@H]2O[C@H](CO)[C@@H](O)[C@@H]2O)n1` the Potency was “inactive”. For `CO[C@H]1C=CO[C@@]2(C)Oc3c(C)c(O)c4c(O)c(c(C=NN5CCN(C)CC5)c(O)c4c3C2=O)NC(=O)C(C)=CC=C[C@H](C)[C@H](O)[C@@H](C)[C@@H](O)[C@@H](C)[C@H](OC(C)=O)[C@H]1C`, the activity change, negative = cytotoxicity was 0.164% [at 9.29 µM] (inactive). In the case of `CC1CNc2c(cccc2S(=O)(=O)N[C@@H](CCCN=C(N)N)C(=O)N2CC[C@@H](C)C[C@@H]2C(=O)O)C1` (stereo partly specified), the Potency was “inactive”. With `CON(C)C(=O)N1N=C(c2cc(F)ccc2F)S[C@]1(CCCN)c1ccccc1` the Potency was 14.8 nM (active). In the case of `CN(C)c1ccc(-c2nc3ncc(Cl)c(N4CCN(CC(=O)Nc5nccs5)CC4)c3[nH]2)cc1`, the Potency was “inactive”.

Assay: qHTS of pediatric cancer cell lines to identify multiple opportunities for drug repurposing: Primary screen for TC32 cells (AID 1347089); further: nearly all actives have a fitted effect of over 60% in size
Conditions: TC32 Ewing sarcoma viability, CellTiter-Glo luminescence, 48 h; series mostly up to 45.8 µM
How it was run: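 TC32 cells, 500-1,000/well in growth medium, compound-treated 48 h at 37 °C; viability from CellTiter-Glo luminescence. Primary screen: MIPE 11-point (0.78 nM–46 µM final), NPC 8-point (0.59 nM–46 µM final); confirmatory at 11-point dilutions.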
For `O=C(CO)N1CCC(c2[nH]nc(-c3ccc(Cl)cc3)c2-c2ccncn2)CC1`, the Potency was “inactive”. In the case of `CC(=O)NCCC(=O)N[C@@H](CCC(N)=O)C(=O)N[C@@H](CO)C(=O)N[C@@H](CCC(N)=O)C(=O)N[C@@H](CCC(N)=O)C(=O)N[C@H](C(=O)N[C@@H](Cc1ccccc1)C(=O)N[C@]1(C)CCCCCCC=CCCC[C@@](C)(C(=O)N[C@@H](CCC(N)=O)C(=O)N[C@@H](CC(N)=O)C(N)=O)NC(=O)[C@H](CC(C)C)NC(=O)[C@H](CC(C)C)NC(=O)[C@@H](CCCNC(=N)N)NC(=O)[C@H](Cc2c[nH]c3ccccc23)NC(=O)[C@H](CC(C)C)NC(=O)[C@H](CC(N)=O)NC1=O)[C@H](C)O`, the Potency was “inactive”. In the case of `CS(=O)(=O)c1ccc(C2=C(c3ccccc3)C(=O)OC2)cc1`, the Potency was “inactive”. For `O=C(NC[C@H](O)CO)c1ccncc1Nc1ccc(I)cc1F`, the Potency was “inactive”. For `CN(C)CCOc1cc(-c2cn[nH]c2)ccc1NC(=O)C1COc2ccccc2O1` (stereo unspecified), the Potency was “inactive”. For `C[C@H](c1ccc(F)cc1CCCC(=O)O)N(c1cc(F)ccc1F)S(=O)(=O)c1ccc(Cl)cc1`, the Potency was “inactive”. For `C[C@@H]1C[C@H]2[C@@H]3CCC4=CC(=O)C=C[C@]4(C)[C@@]3(F)[C@@H](O)C[C@]2(C)[C@@]1(O)C(=O)CO`, the Potency was “inactive”. For `CNC(=O)c1cc(COc2nnc(Nc3ccc(Cl)cc3)c3ccoc23)ccn1`, the Potency was “inactive”. For `Cc1ccccc1C(=O)c1ccc(Nc2ccc(Br)cc2N)cc1Cl`, the Potency was “inactive”. For `COc1ccc2ccc(=O)oc2c1CC=C(C)C`, the Potency was “inactive”. For `CCC(=C(CC)c1ccc(O)cc1)c1ccc(O)cc1`, the Potency was “inactive”. In the case of `OC[C@H]1O[C@@H](OCCc2ccc(O)cc2)[C@H](O)[C@@H](O)[C@H]1O`, the Potency was “inactive”. With `Cc1ccc2c(c1)c1c(n2CCc2ccc(C)nc2)CCN(C)C1` the Potency was “inactive”. With `CCN(CCO)CCCOc1ccc2c(Nc3cc(CC(=O)Nc4cccc(F)c4)[nH]n3)ncnc2c1` the Potency was 330 nM (active). For `CN1CCN(c2cccc(Nc3nc4c(-c5ccc(S(C)(=O)=O)cc5)cccn4n3)c2)CC1`, the Potency was “inactive”. With `CN(C)CCOc1ccc(-c2nc(-c3ccc4c(c3)CCC4=NO)c(-c3ccncc3)[nH]2)cc1` the Potency was “inactive”. In the case of `N#Cc1c(N(CC(=O)O)CC(=O)O)sc(C(=O)O)c1CC(=O)O`, the Potency was “inactive”. In the case of `CSc1cccc(Nc2ncc3cc(-c4c(Cl)cccc4Cl)c(=O)n(C)c3n2)c1`, the Potency was “inactive”. In the case of `NS(=O)(=O)c1ccc(Nc2nc(OCC3CCCCC3)c3[nH]cnc3n2)cc1`, the Potency was “inactive”. With `O=C1C(CCC(O)c2ccc(F)cc2)C(c2ccc(O)cc2)N1c1ccc(F)cc1` (stereo unspecified) the Potency was “inactive”. In the case of `Oc1ccc(C=Cc2cc(O)cc(O)c2)cc1`, the Potency was “inactive”. With `CN1[C@H]2CC[C@H]1CC(OC(=O)c1c[nH]c3ccccc13)C2` (stereo partly specified) the Potency was “inactive”. With `COc1ccc(CCC(=O)Nc2nc3ccc(Cl)cc3s2)cc1OC` the Potency was “inactive”. With `OC[C@H]1O[C@@H](Oc2ccc(O)cc2)[C@H](O)[C@@H](O)[C@H]1O` the Potency was “inactive”. With `FC(F)(F)c1ccc(C=Cc2nc(COc3ccc(CCCCn4ccnn4)cc3)co2)cc1` the Potency was 6580 nM (active). With `CCNC(=O)CCCC=CC[C@@H]1[C@H](C=CC(O)CCc2ccccc2)[C@@H](O)C[C@@H]1O` (stereo partly specified) the Potency was “inactive”. With `N#Cc1ccc(Oc2ccc3c(c2)COB3O)cc1` the Potency was “inactive”. For `CC(C)N(CCCNC(=O)Nc1ccc(C(C)(C)C)cc1)C[C@H]1O[C@@H](n2cc(Br)c3c(N)ncnc32)[C@H](O)[C@H]1O`, the Potency was “inactive”. For `CC[C@H](C=C[C@@H](C)[C@H]1CC[C@H]2[C@@H]3CC=C4C[C@@H](O)CC[C@]4(C)[C@@H]3CC[C@]12C)C(C)C`, the Potency was “inactive”. For `CCNC(=O)c1noc(-c2cc(C(C)C)c(O)cc2O)c1-c1ccc(CN2CCOCC2)cc1`, the Potency was 165 nM (active). With `CCC(=O)N1CCN(c2ccc(-n3c(=O)ccc4cnc5ccc(-c6cnc7ccccc7c6)cc5c43)cc2C(F)(F)F)CC1` the Potency was 73.9 nM (active). For `NC(=O)c1ncn([C@@H]2O[C@H](CO)[C@@H](O)[C@@H]2O)n1`, the Potency was “inactive”. In the case of `CO[C@H]1C=CO[C@@]2(C)Oc3c(C)c(O)c4c(O)c(c(C=NN5CCN(C)CC5)c(O)c4c3C2=O)NC(=O)C(C)=CC=C[C@H](C)[C@H](O)[C@@H](C)[C@@H](O)[C@@H](C)[C@H](OC(C)=O)[C@H]1C`, the activity change, negative = cytotoxic was 6.56% [at 9.17 µM] (inactive). With `CC1CNc2c(cccc2S(=O)(=O)N[C@@H](CCCN=C(N)N)C(=O)N2CC[C@@H](C)C[C@@H]2C(=O)O)C1` (stereo partly specified) the Potency was “inactive”. For `CON(C)C(=O)N1N=C(c2cc(F)ccc2F)S[C@]1(CCCN)c1ccccc1`, the Potency was 4.7 nM (active). In the case of `CN(C)c1ccc(-c2nc3ncc(Cl)c(N4CCN(CC(=O)Nc5nccs5)CC4)c3[nH]2)cc1`, the Potency was “inactive”.

From PubChem BioAssay (NCATS)
Potency means the concentration at half of the fitted maximal effect.
